Source: PubChem BioAssay
GPR151 ag: activates the human receptor GPR151. AID 1508602. PathHunter beta-arrestin GPR151 cells, luminescence. hit rate 1% among 650,000. activation, % at 11.2 µM. Q8TDV0; in the data active = activation above about 4.9%;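 note: 0% = median of compound wells and 100% = cells with positive control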
Target sequence (Q8TDV0 whole entry, looked up): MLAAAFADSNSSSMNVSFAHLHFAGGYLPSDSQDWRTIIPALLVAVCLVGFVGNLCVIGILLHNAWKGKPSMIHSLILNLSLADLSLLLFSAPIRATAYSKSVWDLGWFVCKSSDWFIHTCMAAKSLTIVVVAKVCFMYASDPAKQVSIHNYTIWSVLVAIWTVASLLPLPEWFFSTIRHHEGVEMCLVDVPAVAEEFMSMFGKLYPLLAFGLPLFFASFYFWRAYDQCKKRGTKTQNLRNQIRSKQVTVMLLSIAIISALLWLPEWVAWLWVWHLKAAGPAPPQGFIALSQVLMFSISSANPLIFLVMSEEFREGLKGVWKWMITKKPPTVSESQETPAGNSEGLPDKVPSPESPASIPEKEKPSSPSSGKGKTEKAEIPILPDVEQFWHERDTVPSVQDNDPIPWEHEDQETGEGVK
MITF primary: blocks human microphthalmia-associated transcription factor | O75030 | AlphaScreen MITF homodimerization, bead proximity signal | inhibition, % at 2.6 µM | hit rate 0.91% among 650,000 | AID 1259374; in the data active = inhibition above about 50%;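 note: 0% = vehicle wells with protein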
TEAD-YAP inh: TEAD-YAP interaction inhibition. HEK-TIYL cells, TEAD-Gal4/YAP UAS-luciferase luminescence. inhibition, % at 9.12 µM. hit rate 1.4% among 640,000. AID 1259422; in the data active = inhibition above about 32%;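 note: 0% = median of test compound wells and 100% = reference inhibitor wells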
FBW7 activator: human FBW7 E3 ligase activation, primary screen; Q969H0; AlphaScreen FBW7–phospho-cyclin E peptide binding, activator screen; normalized activity (activation), % at 26.1 µM; hit rate 0.13% among 650,000; AID 1259310; in the data active = normalized activity above about 1.9%;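 note: purified mutant Fbw7 with reduced substrate affinity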
GPR151 confirm: confirmation of human GPR151 activators. shares compounds with GPR151 ag. 6,700 tested, under 10 active. activation, % at 11.2 µM. GPR151 PathHunter beta-arrestin cells, luminescence, 90 min; % of EA-reagent control over plate median. AID 1508609;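 active = mean percent activation across replicates above the confirmation screen cutoff of 4.91%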
GPR119 counter: counter-screen for GPR151 activators: effect on human GPR119 | activation, % at 11.2 µM | shares compounds with GPR151 ag | GPR119 PathHunter beta-arrestin cells, luminescence, 90 min; 0 = compound-well median, 100 = enzyme-acceptor control | hit rate 0.3% among 6,700;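 active = mean percent activation in the counterscreen above 29.09%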;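 note: counterscreen on off-target GPR119 to flag nonselective hits from the GPR151 activator screen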
Starred values were filed as active, the others as inactive; / = not tested or not shown. The list is not random: actives were taken first. Their share in the collection is about 3.5%.

SMILES	GPR151 ag	MITF primary	TEAD-YAP inh	FBW7 activator	GPR151 confirm	GPR119 counter
CCC(=O)NCCc1c[nH]c2ccc(OC)cc12	-0.8	9.3	5.9	0.0	/	/
Cc1nc2c(ccc3nc(NC(=O)c4ccc(S(=O)(=O)N5CC(C)OC(C)C5)cc4)sc32)s1 (stereo not drawn)	-0.9	8.0	4.0	1.2	/	/
CCOc1ccc(-c2cccc(NC(=O)COc3ccc(C(=O)c4ccccc4)cc3)c2)nn1	7.3*	20.7	4.7	0.3	-1.2	-0.8
COCCCN1C(=O)C(O)=C(C(C)=O)C1c1ccc(F)cc1 (stereo not drawn)	-0.8	14.7	-2.4	0.0	/	/
Cc1cccc(N2N=C(c3ccccc3)CC2=O)c1C	8.8*	6.0	13.6	-0.2	-0.6	10.5
CCn1c(SCC(=O)c2ccccc2)nnc1C(C)C	12.7*	-8.6	-15.0	0.1	0.8	9.3
CCCCOC(=O)Nc1nnc(C(C)C)s1	0.0	13.4	-58.5	0.0	/	/
O=C1N=c2ccccc2=C1c1c(NC(=O)c2cccc([N+](=O)[O-])c2)[nH]n(-c2c(Cl)cc(Cl)cc2Cl)c1=O	0.1	-1.4	-3.4	-0.3	/	/
CC(=O)Nc1ccc(NS(=O)(=O)c2ccccc2[N+](=O)[O-])cc1	-1.1	0.3	10.7	-0.2	/	/
CCCN1C(=O)c2ccc(C(=O)Nc3ccc(Br)cc3C(=O)O)cc2C1=O	0.2	-2.0	-5.0	-0.2	/	/
COc1cc(OC)cc(C(=O)Nc2sc3c(c2C#N)CCN(C(C)=O)C3)c1	7.3*	8.7	60.6*	0.0	0.5	4.1
Cn1ccnc1SCCNC(=O)CC1C(=O)NCCN1CC1CCCCC1 (stereo not drawn)	7.6*	15.3	9.9	0.1	0.1	6.1
O=C(CN1c2cccc3cccc(c23)S1(=O)=O)Nc1ccc(Br)cc1F	7.1*	-8.6	8.2	0.0	0.6	8.8
Oc1cccc2ccc(Nc3ccccn3)nc12	5.1*	108.1*	85.9*	-0.3	-1.2	-7.8
CN1C(C(=O)c2ccccc2)=C(N)c2ccccc2S1(=O)=O	-1.0	-2.6	12.8	-0.2	/	/
COc1ccc(N2C(=O)NC(=O)/C(=C/c3cc(Cl)c(O)c(OC)c3)C2=O)cc1	0.6	4.0	-2.5	-0.1	/	/
Cc1ccc(S(=O)(=O)N(CC(O)Cn2nc(C)cc2C)c2cccc([N+](=O)[O-])c2)cc1 (stereo not drawn)	5.8*	6.7	9.7	-0.1	2.6	4.5
O=C(C1CCCCC1)N1CCC(c2nc3ccccc3[nH]2)CC1	5.8*	4.5	-3.7	0.2	0.6	8.8
O=C1CCCC2=C1C(c1ccc(Cl)cc1)NC(=S)N2 (stereo not drawn)	2.4	5.8	17.1	-0.1	/	/
NS(=O)(=O)c1ccc(CCNC(=O)CCCCCn2c(=S)[nH]c3ccc(Br)cc3c2=O)cc1	-0.8	7.3	7.2	0.0	/	/
O=C(Nc1ccc2ccccc2c1)c1ccc(Cl)cc1	5.2*	3.4	-48.7	0.0	-0.1	-8.0
CN1C(=O)NC(c2ccccc2Cl)C2=C1CC(C)(C)CC2=O (stereo not drawn)	5.7*	-3.1	3.6	-0.1	0.8	-3.4
O=C(Cc1cccnc1)N[C@H](Cc1ccc(Cl)cc1)c1nc2ccc(-c3cn[nH]c3)cc2c(=O)[nH]1	5.5*	3.8	9.1	0.2	1.1	12.1
O=C(NN1C(=O)C2C(c3ccccc3)C=CC(c3ccccc3)C2C1=O)c1ccncc1 (stereo not drawn)	6.1*	-20.4	8.2	0.2	0.2	-5.3
CC(C)c1nnc(SCC(=O)NC(c2ccccc2)c2ccccc2)n1N	6.3*	-0.2	-7.8	0.0	0.4	-7.3
SMILES	GPR151 ag	MITF primary	TEAD-YAP inh	FBW7 activator	GPR151 confirm	GPR119 counter
C(#CC12CC3CC(CC(C3)C1)C2)CN1CCOCC1	0.3	-1.7	5.4	-0.1	/	/
COC(=O)CN1C(=O)S/C(=C/c2cc(Cl)cc(OC)c2O)C1=O	5.2*	6.8	-3.7	-0.2	-1.4	-6.9
COc1ccc(C(=O)N2CCN=C2SC)cc1OC	0.1	-10.0	4.4	-0.1	/	/
CCOC(=O)C1(Cc2ccc(Cl)cc2)CCN(CC)CC1	-0.4	11.4	-3.9	0.2	/	/
CCCCC(=O)c1ccc(-c2ccccc2)cc1	-0.1	-8.6	1.4	-0.1	/	/
COc1cccc(-c2cc(=O)c3ccccc3o2)c1N	-1.5	-11.2	-53.0	0.0	/	/
CC(C)N(CCNc1nc(-c2ccc(C(=O)NC3CC3)cc2)nc2c1ncn2-c1ccccc1)C(C)C	1.4	9.6	9.8	0.2	/	/
COc1cc(C2CC(=O)Nc3cc(C)c(C)cc32)cc(OC)c1OC (stereo not drawn)	12.7*	7.3	48.7*	0.3	0.9	11.7
COc1ccc2c(-c3csc(N)n3)c[nH]c2c1	8.4*	-2.2	13.6	-0.5	0.2	6.0
O=C(CSc1nnc(-c2cccc(F)c2)o1)c1cccs1	0.1	0.5	2.3	0.0	/	/
COc1ccc(/C=C2\C=C(c3ccccc3)N(c3ccccc3Br)C2=O)cc1	-0.7	9.7	23.8	-0.1	/	/
Clc1cc2nc(-c3ccco3)c(-c3ccco3)nc2cc1Cl	-1.1	21.0	-2.8	-0.3	/	/
COc1ccc(/C=C2\SC(N)=NC2=O)cc1OC	9.1*	18.8	-1.7	0.0	0.3	10.5
CC1=CC(C)(C)N(S(=O)(=O)c2ccc(C)cc2)c2ccc(Cl)cc21	-0.1	-5.7	27.3	0.0	/	/
Cc1cccc(OCC(=O)Nc2ccc(O)cc2C(=O)O)c1	-4.1	-5.6	-3.7	-0.2	/	/
CCN(CC)C(=O)C1CCCN(c2cc(C(=O)NCc3nc4ccccc4[nH]3)ccn2)C1 (stereo not drawn)	6.6*	2.5	2.1	0.0	-0.1	-2.3
O=C(NCCO)/C(=C/c1ccc2c(c1)OCO2)NC(=O)c1ccc(Br)o1	-0.4	11.1	0.7	0.4	/	/
COc1ccc(CCNC(=O)c2sc(=S)n3c2[nH]c(=O)c2sccc23)cc1OC	0.9	0.7	5.9	-0.1	/	/
COc1cc(C(=S)N2CCCCC2)ccc1OCc1ccccc1	0.4	-0.8	-24.7	-0.5	/	/
O=C(COC(=O)CN1C(=O)c2cccc([N+](=O)[O-])c2C1=O)OCN1C(=O)c2ccccc2C1=O	4.9*	34.4	-12.0	1.0	-0.1	4.3
Cc1ccc(NC(=O)c2ccc(Br)o2)cc1Cl	-2.4	0.7	-55.1	0.0	/	/
CN(Cc1ccccc1)C(=O)Cn1ncc2ccsc2c1=O	5.6*	-6.9	-30.0	0.0	-1.1	-22.4
CC(Sc1n[nH]c(=O)n1-c1ccccc1)C(=O)Nc1nccs1 (stereo not drawn)	-1.0	-5.0	-3.4	-0.1	/	/
CCCCN(CC)C(=O)c1c[nH]c2ccc(S(=O)(=O)N(C)c3ccc(Cl)cc3F)cc2c1=O	8.3*	-0.1	5.7	-0.1	-0.5	-10.7
CC(C)C(=O)OCCN1C(=O)c2cccc3c(N4CCOCC4)ccc(c23)C1=O	6.6*	-0.5	-4.6	0.3	0.5	12.1
CC(C)(C)NS(=O)(=O)c1ccc2nc(NC(=O)c3cccnc3)sc2c1	6.2*	-4.7	-5.0	-0.1	0.9	12.8
